Most compounds without a hit are left out; they make up all but 2.5% or so of the library.
L3MBTL1 block: qHTS Assay for the Inhibitors of L3MBTL1; Lethal(3)malignant brain tumor-like protein 1 (Homo sapiens), Q9Y468; AlphaScreen L3MBTL1–H3K9me1 peptide binding; Potency, µM (titrated, usually from 57.1 µM), most hits filed as inhibitors; actives 0.66% (n = 230,000); AID 485360, 2010; also: nearly all actives have a fitted effect of over 60% in size
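Displacement of a biotinylated histone H3(1-15) peptide monomethylated at Lys9 (75 nM) from L3MBTL1 (50 nM) was measured by AlphaScreen after a 30 min room-temperature compound incubation; cefsulodin titration served as intraplate control.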
Pol iota inh: qHTS for Inhibitors of Polymerase Iota; Pol iota fluorescent replication assay, 10 min; Potency, µM (highest dose often 115 µM), most hits filed as inhibitors; actives 1% (n = 390,000)
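Pol iota at 10 nM preincubated 15 min with compounds at room temperature; reaction started with fluorescent substrate, 50 nM final. Fluorescence read kinetically at 0 and 10 min; buffer-only wells as negative control.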
WRN helicase inh: qHTS for Inhibitors of WRN Helicase; WRN helicase unwinding, fluorescent forked duplex, kinetic; Potency, µM (series often up to 114 µM), usual class: inhibitors; actives 0.46% (n = 360,000); also: nearly all actives have a fitted effect of over 55% in size
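Kinetic fluorescence helicase assay: unwinding of a quenched forked DNA duplex (100 nM final) with 2 mM ATP final raises red fluorescence (525/598 nm). Compounds sat 15 min at room temperature with 20 nM WRN beforehand.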
POLH inh: qHTS for Inhibitors of Polymerase Eta. DNA polymerase eta (Homo sapiens), Q9Y253. recombinant Pol eta, fluorescent DNA replication assay. Potency, µM (highest dose often 114 µM), actives largely listed as inhibitors. actives 1.2% (n = 390,000)
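Pol eta at 10 nM preincubated with compounds 15 min at room temperature; reaction started with fluorescent substrate (50 nM final) and read kinetically at 0 and 10 min.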
Pol beta inh: qHTS Assay for Inhibitors of DNA Polymerase Beta; Pol beta primer extension/strand displacement, fluorescence kinetic; Potency, µM (titrated, usually from 114 µM), actives largely listed as inhibitors; actives 1.3% (n = 340,000)
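Reaction started by 50 nM substrate onto compound-treated Pol beta (10 nM, 15 min preincubation, room temperature); plates read at 0 min and 10 min. Normalized concentration-effect data fitted by four-parameter Hill equation.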
POLK inh: qHTS for Inhibitors of Polymerase Kappa. purified Pol kappa, fluorescent DNA synthesis assay, 10 min. AID 588579, 2011. DNA polymerase kappa (Homo sapiens), Q9UBT6. actives 0.53% (n = 400,000). Potency, µM (titrated, usually from 107 µM), most hits filed as inhibitors
Target sequence (Q9UBT6 whole entry, looked up): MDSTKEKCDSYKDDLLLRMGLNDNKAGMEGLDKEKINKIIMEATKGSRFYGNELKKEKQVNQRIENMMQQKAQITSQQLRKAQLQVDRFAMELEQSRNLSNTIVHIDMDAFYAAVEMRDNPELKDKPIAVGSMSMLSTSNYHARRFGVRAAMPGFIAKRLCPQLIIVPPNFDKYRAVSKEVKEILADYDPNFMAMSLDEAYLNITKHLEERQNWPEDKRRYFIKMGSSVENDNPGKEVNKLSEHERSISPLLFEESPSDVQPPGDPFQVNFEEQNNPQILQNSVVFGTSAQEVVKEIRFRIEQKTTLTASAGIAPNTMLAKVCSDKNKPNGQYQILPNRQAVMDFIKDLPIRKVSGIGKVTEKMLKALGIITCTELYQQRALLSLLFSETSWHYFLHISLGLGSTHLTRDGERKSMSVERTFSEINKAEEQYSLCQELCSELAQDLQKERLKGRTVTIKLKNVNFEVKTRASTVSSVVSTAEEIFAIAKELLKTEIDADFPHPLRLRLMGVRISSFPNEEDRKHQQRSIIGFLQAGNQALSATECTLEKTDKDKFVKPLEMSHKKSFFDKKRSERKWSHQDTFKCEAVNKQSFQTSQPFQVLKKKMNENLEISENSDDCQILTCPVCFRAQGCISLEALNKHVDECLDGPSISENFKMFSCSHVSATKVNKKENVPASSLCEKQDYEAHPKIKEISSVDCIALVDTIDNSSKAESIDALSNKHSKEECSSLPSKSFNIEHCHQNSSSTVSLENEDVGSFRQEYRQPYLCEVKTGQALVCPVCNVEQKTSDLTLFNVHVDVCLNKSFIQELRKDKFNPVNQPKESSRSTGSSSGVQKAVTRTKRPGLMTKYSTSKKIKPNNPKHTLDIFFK
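10 nM Pol kappa preincubated 15 min at room temperature with compounds, then reaction started with substrate at 50 nM final. Fluorescence read kinetically at 0 and 10 min; buffer-only wells served as negative control.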
Each line names hits and unclear results; the compound was inactive in the other large screens. Calls follow the shape of the dose curve; as a rule, active = well fitted curve in the direction sought with a large enough effect; inconclusive = small, poorly fitted or top-dose-only effect, or another doubt; inactive = no such curve, though single readings can be large; an effect the other way counts as inactive or inconclusive.

CCCCn1nnnc1C(c1ccccc1)N1CCN(c2ccc(OC)cc2)CC1 (stereo not drawn)	none (no result: L3MBTL1 block, Pol iota inh, POLH inh, Pol beta inh, POLK inh)
N#C[C@H](Cc1ccc(O)cc1)c1ccc(O)cc1	none (no result: L3MBTL1 block, Pol iota inh, WRN helicase inh, POLH inh, Pol beta inh)
COc1ccc(C(=O)Nc2nc3ccccc3s2)c(OC)c1	WRN helicase inh 50µM (no result: L3MBTL1 block)
NC(=O)[C@@H]1CCNc2c(I)cc([N+](=O)[O-])cc2C(=O)N[C@@H](CO)C(=O)N[C@@H](Cc2ccc(O)cc2)C(=O)N1	none (no result: Pol iota inh, WRN helicase inh, POLH inh, POLK inh)
CCn1c(/C(C#N)=C/c2ccccc2Cl)nc2ccccc21	none (no result: L3MBTL1 block, WRN helicase inh)
CN1C[C@@H]2C(c3ccc(C(F)(F)F)cc3)C3(c4ccccc4)CC2(C3)[C@H]1c1ccccc1 (stereo partly drawn)	none (no result: L3MBTL1 block)
C=CCSc1ncccc1C(=O)O	Pol iota inh 100µM
COc1cccc(COC(=O)c2cc(S(=O)(=O)N3CCCCC3)ccc2N2CCOCC2)c1OC	none (no result: Pol beta inh)
O=C(O)c1ccc(N(c2ccccc2)c2ccccc2)cc1	none
COc1ccc(/C=C2\SC(=S)N(CCC(=O)Nc3cccc(C(=O)O)c3)C2=O)cc1	POLH inh inconclusive, Pol beta inh inconclusive
CC(CCc1ccco1)NC(=O)CCc1nnc2ccc(NCc3ccc(Cl)cc3)nn12 (stereo not drawn)	Pol iota inh 25µM, POLK inh 79µM (no result: L3MBTL1 block)
OCCN=c1cc(-c2ccccc2)oc2ccc(Cl)cc12	Pol iota inh inconclusive, Pol beta inh 89.1µM
O=C(COC(=O)c1ccc(S(=O)(=O)NCc2ccco2)cc1)NCc1ccc(F)cc1	none (no result: Pol beta inh)
COc1ccc(/C=C2/C(=O)N(Cc3ccccc3)N=C2C)cc1	Pol iota inh 22µM
O=C(Nc1nnc(C2CC2)s1)C1Cc2ccccc2CN1S(=O)(=O)c1cccs1 (stereo not drawn)	L3MBTL1 block inconclusive, POLH inh 7.1µM, Pol beta inh 11µM, POLK inh inconclusive
CC(=O)N1CCOc2cc(S(=O)(=O)Nc3c(C)cccc3C(C)C)c(Cl)cc21	Pol iota inh 79µM (no result: WRN helicase inh)
Cc1nc2ccc(NC(=O)COc3ccccc3F)cc2s1	none (no result: L3MBTL1 block)
O=C(COc1ccccc1F)Nc1ccc(-c2nc3ccccc3s2)cc1	Pol beta inh 44.7µM (no result: WRN helicase inh)
CN1C(=O)/C(=C/c2ccc(-c3ccccc3[N+](=O)[O-])o2)SC1=Nc1ccc(Cl)c(C(=O)O)c1	Pol iota inh inconclusive, WRN helicase inh 56µM, POLH inh 20µM, Pol beta inh 14µM, POLK inh inconclusive
O=C(O)c1ccccc1C(=O)Nc1ccc(Br)c2cccnc12	none
O=C(NCc1ccccc1F)C(=O)NCC(c1ccco1)S(=O)(=O)c1cccs1 (stereo not drawn)	none (no result: L3MBTL1 block, WRN helicase inh)
Clc1ccc(-c2nnc(-c3ccco3)nc2N2CCCCC2)cc1	WRN helicase inh inconclusive, POLH inh inconclusive, Pol beta inh 40µM
Cc1noc(C)c1COc1ccc(C(=O)OCC(=O)N2CC(=O)Nc3ccccc32)cc1	none
CCOc1ccc(C2C(C(=O)c3ccco3)=C(O)C(=O)N2CCN2CCOCC2)cc1OCC (stereo not drawn)	none (no result: L3MBTL1 block)
COc1ccc(CCn2c(=N)c(C(=O)NCc3ccco3)cc3c(=O)n4ccccc4nc32)cc1OC	Pol iota inh 16µM, POLH inh 45µM, POLK inh inconclusive (no result: L3MBTL1 block, Pol beta inh)
O=C(NCc1ccco1)[C@@H]1CSC2c3ccccc3C(=O)N21 (stereo partly drawn)	Pol iota inh 20µM, POLH inh 14µM, POLK inh inconclusive (no result: L3MBTL1 block)
Cc1ccc(N2C(=O)/C(=C/c3ccco3)SC2=S)cc1	Pol iota inh inconclusive, Pol beta inh inconclusive, POLK inh inconclusive
CC(Oc1ccc(O)cc1)(P(=O)(O)O)P(=O)(O)O	POLK inh 12.6µM (no result: L3MBTL1 block, Pol iota inh, WRN helicase inh, POLH inh, Pol beta inh)
